Experimental findings from PubChem BioAssay (EPA / NIEHS) are described below.

The nature of assay [1]: ATG_NFI_CIS: Attagene CIS-FACTORIAL HepG2 Assay for human Nuclear Factor I (NFI) (AID 2282989). Conditions: HepG2 cis-regulatory reporter, NFI response element transcription; actives raise or lower the signal. A digest of the protocol: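 Multiplexed cis-reporter system in human HepG2 cells reports native TF activity as reporter mRNA induction 24 h post-dose. Fragments labelled with 6-FAM, HpaI-digested and resolved by capillary electrophoresis; activity fitted both directions versus DMSO.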

The target of assay [2] is Myc proto-oncogene protein (Homo sapiens) (UniProt P01106). The experiment in a line: ATG_Myc_CIS: Attagene CIS-FACTORIAL HepG2 Assay for human Myelocytomatosis (Myc) Proto-Oncogene Transcription Factor (AID 2282990). The following applies: HepG2, Attagene cis-reporter transcription factor activity; actives raise or lower the signal. The method in brief:
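Multiplexed cis-reporter transcription in HepG2 cells after 24 h chemical treatment. Reporter mRNA measured by RT-PCR and capillary electrophoresis fluorescence; activity fitted bidirectionally against DMSO control.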

A short description of assay [3]: ATG_NRF2_ARE_CIS: Attagene CIS-FACTORIAL HepG2 Assay for human Nuclear Factor Erythroid 2 Related Factor 2 (NFR2) response to Antioxidant Response Elements (ARE) (AID 2282992). Conditions: HepG2 Attagene ARE/NRF2 reporter, transcription factor activity; actives raise or lower the signal. A digest of the protocol:
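Endogenous transcription factor activity read out as reporter transcript levels (RT-PCR plus capillary electrophoresis, fluorescence) in transiently transfected HepG2 cells. Measured at 24 h after dosing; gain or loss of signal fitted versus DMSO.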

Assay [4] is described as follows: ATG_Oct_MLP_CIS: Attagene CIS-FACTORIAL HepG2 Assay for human Octamer-Binding Transcription Factor (Oct) (AID 2282993). Conditions: HepG2 Attagene cis-factorial Oct reporter, mRNA; actives raise or lower the signal. A digest of the protocol: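 After 24 h compound exposure, transfected HepG2 cells were lysed for total RNA; reporter-specific cDNA was PCR-amplified, fluorescently labelled and sized by capillary electrophoresis. Bidirectional curve fitting used DMSO as baseline.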

Assay [5] has as its target Cellular tumor antigen p53 (Homo sapiens) (UniProt P04637). Put plainly: ATG_p53_CIS: Attagene CIS-FACTORIAL HepG2 Assay for human p53 Transcription Factor (AID 2282994). The following applies: HepG2 p53 cis-element reporter, Attagene mRNA; actives raise or lower the signal. A digest of the protocol: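 Endogenous p53 activity read in transiently transfected HepG2 from a cis-element-driven reporter transcript after 24 h exposure. RNA reverse-transcribed, PCR-amplified, fluorescently labelled and sized by capillary electrophoresis; gain or loss fitted against DMSO baseline.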

Assay [6] has as its target human Peroxisome Proliferator-activated Receptor delta (PPARd), PPARD (gene 5467) (UniProt Q03181). Put plainly: ATG_PPARd_TRANS: Attagene TRANS-FACTORIAL HepG2 Assay for human Peroxisome Proliferator-activated Receptor delta (PPARd) (AID 2283002; active = hit-call score of the fitted dose curve at least 0.9, where 1 is the maximum). A digest of the protocol: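 Multiplexed trans-activation format: HepG2 liver cells expressing exogenous NR-Gal4 chimeras and GAL4-UAS reporters were exposed for 24 h. Reporter mRNA was detected by RT-PCR with capillary electrophoresis fluorescence; activity fitted as gain of signal relative to DMSO.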

The target of assay [7] is Peroxisome proliferator-activated receptor gamma (Homo sapiens) (UniProt P37231). The experiment in a line: ATG_PPARg_TRANS: Attagene TRANS-FACTORIAL HepG2 Assay for human Peroxisome Proliferator-activated Receptor-gamma (PPARg) (AID 2283007; active = hit-call score of the fitted dose curve at least 0.9, where 1 is the maximum). The method in brief:
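HepG2 cells are transiently transfected with GAL4-UAS reporter units driven by chimeric NR-Gal4 fusions and dosed for 24 h. Reporter mRNA is quantified by RT-PCR, 6-FAM labelling, HpaI digestion and capillary electrophoresis. Induction is scored against DMSO.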

Assay [8] deals with Nuclear receptor subfamily 1 group I member 2 (Homo sapiens) (UniProt O75469). The experiment in a line: ATG_PXR_TRANS: Attagene TRANS-FACTORIAL HepG2 Assay for human Pregnane X Receptor (PXR) (AID 2283008; active = hit-call score of the fitted dose curve at least 0.9, where 1 is the maximum). The method in brief: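 Transactivation by exogenous PXR–GAL4 fusion measured as reporter transcript induction after 24 h compound treatment of transfected human HepG2 cells. Read-out via RT-PCR and capillary electrophoresis of labelled fragments, fitted upward relative to DMSO.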

In assay [9] the target is human RAR-related Orphan Receptor beta (RORb), RORB (gene 6096) (UniProt Q92753). The experiment in a line: ATG_RORb_TRANS: Attagene TRANS-FACTORIAL HepG2 Assay for human RAR-related Orphan Receptor beta (RORb) (AID 2283010; active = hit-call score of the fitted dose curve at least 0.9, where 1 is the maximum). The method in brief:
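Read-out is reporter mRNA induction, quantified by RT-PCR with fluorescent capillary electrophoresis, 24 h post-dose in transiently transfected HepG2 expressing exogenous NR-Gal4 chimera. Activity fitted upward versus DMSO.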

Assay [10] deals with human Retinoic Acid Receptor gamma (RARg), RARG (gene 5916) (UniProt P13631). Put plainly: ATG_RARg_TRANS: Attagene TRANS-FACTORIAL HepG2 Assay for human Retinoic Acid Receptor gamma (RARg) (AID 2283009; active = hit-call score of the fitted dose curve at least 0.9, where 1 is the maximum). A digest of the protocol: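 Transactivation of exogenous RARg-Gal4 fusion measured as reporter transcript induction after 24 h in transfected HepG2 cells. RNA reverse-transcribed, amplified, fluorescently labeled and resolved by capillary electrophoresis; increase relative to DMSO.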

Assay [11] in a line: BSK_3C_TissueFactor: BioMAP Diversity Plus: 3C Assay for Tissue Factor Biomarker Activity (AID 2282997). The following applies: BioMAP 3C HUVEC, tissue factor biomarker readout; actives raise or lower the signal. The method in brief: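 Readout: Tissue Factor ELISA. Cells: human primary umbilical vein endothelium. Time: 24 h after dosing. Analysis: bidirectional fit, DMSO baseline.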

Assay [12] in a line: BSK_3C_uPAR: BioMAP Diversity Plus: 3C Assay for Urokinase-type plasminogen activator receptor (uPAR) Biomarker Activity (AID 2282998). The following applies: BioMAP 3C HUVEC, uPAR biomarker ELISA; actives raise or lower the signal. A digest of the protocol: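 Values derive from bidirectional curve fitting relative to DMSO, which served as baseline of activity. uPAR was measured by ELISA in human umbilical vein endothelial primary cultures 24 h after compound addition.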
(In general: In an ELISA, binding on a coated surface is turned into a signal by an enzyme label.)

Assay [13] in a line: BSK_3C_VCAM1: BioMAP Diversity Plus: 3C Assay for Vascular cell adhesion molecule 1 (VCAM1) Biomarker Activity (AID 2282999). Conditions: BioMAP 3C HUVEC, VCAM1 ELISA, cytokine-stimulated; actives raise or lower the signal. The method in brief:
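Vascular primary endothelium (human umbilical vein) was exposed to chemicals and assayed 24 h later. VCAM-1 levels came from ELISA, with DMSO serving as baseline for bidirectional fitting.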

Assay [14] is described as follows: BSK_4H_Eotaxin3: BioMAP Diversity Plus: 4H Assay for Eotaxin 3 Biomarker Activity (AID 2283000).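 Note: CCL26 protein level quantified by ELISA in parallel with SRB cytotoxicity check.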 Conditions: primary human endothelial cells (HUVEC); actives raise or lower the signal. A digest of the protocol:
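HUVEC, 24 h post-dose, ELISA for Eotaxin-3/CCL26. Gain or loss of signal fitted bidirectionally vs DMSO baseline.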

Assay [15] addresses human Peroxisome Proliferator-activated Receptor alpha (PPARa), PPARA (gene 5465) (UniProt Q07869). Put plainly: ATG_PPARa_TRANS: Attagene TRANS-FACTORIAL HepG2 Assay for human Peroxisome Proliferator-activated Receptor alpha (PPARa) (AID 2283001; active = hit-call score of the fitted dose curve at least 0.9, where 1 is the maximum;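 for AC50: potency for gain of reporter signal over DMSO so agonist or activator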). The method in brief:
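Cells (HepG2) are transfected with multiple reporter transcription units, exposed to chemical for 24 h, then total RNA is reverse-transcribed and amplified. Labelled products are quantified by capillary electrophoresis; induction is referenced to DMSO.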

Read-out in assay [16]: Intercellular Adhesion Molecule 1 (ICAM1), ICAM1 (gene 3383)
Put plainly: BSK_3C_ICAM1: BioMAP Diversity Plus: 3C Assay for Intercellular Adhesion Molecule 1 (ICAM1) Biomarker Activity (AID 2283003). The following applies: primary human endothelial cells (HUVEC); actives raise or lower the signal. The method in brief:
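ELISA readout of ICAM1 in human umbilical vein endothelial cells in the 3C system, taken 24 h post-dose. Gain or loss of signal versus DMSO was fitted in both directions, with SRB total-protein staining run in parallel.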

Assay [17] concerns the target human Retinoic Acid Receptor beta (RARb), RARB (gene 5915) (UniProt P10826). The experiment in a line: ATG_RARb_TRANS: Attagene TRANS-FACTORIAL HepG2 Assay for human Retinoic Acid Receptor beta (AID 2283004; active = hit-call score of the fitted dose curve at least 0.9, where 1 is the maximum). A digest of the protocol:
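HepG2 cells transiently transfected with multiplexed GAL4-UAS reporter units expressing chimeric NR–Gal4 fusions; 24 h compound exposure. Reporter mRNA quantified by RT-PCR, 6-FAM labelling, HpaI digestion and capillary electrophoresis; gain-of-signal fitted against DMSO baseline.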

For assay [18], the target named is Retinoic acid receptor alpha (Homo sapiens) (UniProt P10276). The experiment in a line: ATG_RARa_TRANS: Attagene TRANS-FACTORIAL HepG2 Assay for human Retinoic Acid Receptor alpha (RARa) (AID 2283005; active = hit-call score of the fitted dose curve at least 0.9, where 1 is the maximum). A digest of the protocol: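 HepG2 cells transiently transfected with multiple reporter units expressing chimeric RARα-GAL4 fusion, with GAL4-UAS-driven reporters. After 24 h compound exposure, reporter mRNA induction quantified by RT-PCR and capillary electrophoresis with fluorescent labeling; gain-of-signal fitted relative to DMSO control.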

The nature of assay [19]: BSK_3C_Proliferation: Cell Proliferation Assessment in the BioMAP Diversity Plus: 3C Assay (AID 2283006). The following applies: primary human endothelial cells (HUVEC). A digest of the protocol: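 Proliferation as total protein: sulforhodamine B (0.1%) stain of TCA-fixed subconfluent human umbilical vein endothelial cells, absorbance 560 nm, 48 h after dosing. Activity fitted in both directions against DMSO baseline.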

Each structure is given as a SMILES string. Inconclusive results are not listed. Calls of active or inactive are those of the source. Rule for the calls, unless noted: active = hit-call score of the fitted dose curve at least 0.9, where 1 is the maximum; inactive = score below 0.9.

Sequence of Nuclear receptor subfamily 1 group I member 2 (Homo sapiens) (O75469 whole entry, looked up, the tested form may be a part): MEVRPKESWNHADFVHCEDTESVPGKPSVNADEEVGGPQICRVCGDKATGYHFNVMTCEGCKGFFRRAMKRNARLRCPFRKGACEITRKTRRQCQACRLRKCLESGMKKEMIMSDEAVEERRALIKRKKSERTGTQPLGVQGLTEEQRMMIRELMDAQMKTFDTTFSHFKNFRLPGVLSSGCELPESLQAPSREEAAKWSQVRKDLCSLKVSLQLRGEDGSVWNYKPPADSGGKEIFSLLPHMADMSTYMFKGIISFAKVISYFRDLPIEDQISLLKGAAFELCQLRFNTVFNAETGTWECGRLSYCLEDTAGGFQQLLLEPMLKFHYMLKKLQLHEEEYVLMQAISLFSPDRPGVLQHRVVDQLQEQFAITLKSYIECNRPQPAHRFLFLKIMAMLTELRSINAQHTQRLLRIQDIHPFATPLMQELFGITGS
Sequence of human Peroxisome Proliferator-activated Receptor delta (PPARd), PPARD (gene 5467) (Q03181 whole entry, looked up, the tested form may be a part): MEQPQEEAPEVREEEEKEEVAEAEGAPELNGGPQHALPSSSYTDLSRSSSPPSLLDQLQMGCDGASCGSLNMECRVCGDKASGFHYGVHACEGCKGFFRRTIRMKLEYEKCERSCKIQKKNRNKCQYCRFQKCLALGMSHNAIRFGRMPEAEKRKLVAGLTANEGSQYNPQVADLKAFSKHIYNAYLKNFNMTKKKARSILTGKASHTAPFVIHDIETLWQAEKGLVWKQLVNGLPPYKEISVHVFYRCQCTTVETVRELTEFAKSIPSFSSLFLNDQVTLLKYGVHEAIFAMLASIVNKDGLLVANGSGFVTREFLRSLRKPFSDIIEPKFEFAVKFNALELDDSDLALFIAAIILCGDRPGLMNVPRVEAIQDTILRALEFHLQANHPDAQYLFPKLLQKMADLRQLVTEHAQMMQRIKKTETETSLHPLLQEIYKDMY
Sequence of Peroxisome proliferator-activated receptor gamma (Homo sapiens) (P37231 whole entry, looked up, the tested form may be a part): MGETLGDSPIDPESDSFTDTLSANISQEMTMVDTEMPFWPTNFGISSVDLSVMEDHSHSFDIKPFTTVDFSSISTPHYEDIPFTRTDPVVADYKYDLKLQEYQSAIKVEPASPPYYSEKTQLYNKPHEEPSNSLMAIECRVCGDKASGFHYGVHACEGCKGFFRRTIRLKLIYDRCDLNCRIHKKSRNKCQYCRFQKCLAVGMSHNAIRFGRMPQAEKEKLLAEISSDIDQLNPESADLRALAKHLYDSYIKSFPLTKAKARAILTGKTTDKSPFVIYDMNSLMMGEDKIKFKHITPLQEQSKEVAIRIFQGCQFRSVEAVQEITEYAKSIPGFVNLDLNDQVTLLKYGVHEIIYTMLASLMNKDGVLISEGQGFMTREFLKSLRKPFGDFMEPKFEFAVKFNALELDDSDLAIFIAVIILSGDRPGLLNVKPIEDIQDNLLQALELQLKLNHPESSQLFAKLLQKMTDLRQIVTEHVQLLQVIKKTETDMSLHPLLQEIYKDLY
Sequence of human Retinoic Acid Receptor beta (RARb), RARB (gene 5915) (P10826 whole entry, looked up, the tested form may be a part): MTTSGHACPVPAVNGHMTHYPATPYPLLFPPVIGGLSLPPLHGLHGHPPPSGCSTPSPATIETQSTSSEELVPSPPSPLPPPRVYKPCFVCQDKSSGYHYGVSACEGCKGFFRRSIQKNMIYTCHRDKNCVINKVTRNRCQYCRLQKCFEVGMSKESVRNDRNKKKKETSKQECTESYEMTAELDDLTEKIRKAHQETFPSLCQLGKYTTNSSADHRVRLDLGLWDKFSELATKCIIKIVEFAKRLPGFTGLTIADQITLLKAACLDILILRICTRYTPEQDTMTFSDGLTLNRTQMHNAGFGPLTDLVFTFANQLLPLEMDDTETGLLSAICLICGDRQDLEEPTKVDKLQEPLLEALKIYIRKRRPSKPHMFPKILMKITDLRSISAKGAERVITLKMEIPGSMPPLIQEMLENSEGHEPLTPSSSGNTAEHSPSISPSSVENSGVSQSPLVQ
Sequence of Myc proto-oncogene protein (Homo sapiens) (P01106 whole entry, looked up): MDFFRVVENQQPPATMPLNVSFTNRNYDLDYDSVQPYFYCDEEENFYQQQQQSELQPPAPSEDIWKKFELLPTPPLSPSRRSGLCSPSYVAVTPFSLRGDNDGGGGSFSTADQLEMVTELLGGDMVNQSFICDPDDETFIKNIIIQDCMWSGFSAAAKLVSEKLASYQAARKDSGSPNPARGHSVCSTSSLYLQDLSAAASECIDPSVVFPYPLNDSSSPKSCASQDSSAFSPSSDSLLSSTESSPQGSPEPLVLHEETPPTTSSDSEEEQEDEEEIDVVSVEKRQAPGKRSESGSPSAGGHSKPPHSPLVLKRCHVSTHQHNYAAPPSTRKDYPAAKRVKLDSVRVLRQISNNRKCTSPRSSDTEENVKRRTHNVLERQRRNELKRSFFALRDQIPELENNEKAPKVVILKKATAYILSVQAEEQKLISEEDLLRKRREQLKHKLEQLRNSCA
Sequence of human RAR-related Orphan Receptor beta (RORb), RORB (gene 6096) (Q92753 whole entry, looked up, the tested form may be a part): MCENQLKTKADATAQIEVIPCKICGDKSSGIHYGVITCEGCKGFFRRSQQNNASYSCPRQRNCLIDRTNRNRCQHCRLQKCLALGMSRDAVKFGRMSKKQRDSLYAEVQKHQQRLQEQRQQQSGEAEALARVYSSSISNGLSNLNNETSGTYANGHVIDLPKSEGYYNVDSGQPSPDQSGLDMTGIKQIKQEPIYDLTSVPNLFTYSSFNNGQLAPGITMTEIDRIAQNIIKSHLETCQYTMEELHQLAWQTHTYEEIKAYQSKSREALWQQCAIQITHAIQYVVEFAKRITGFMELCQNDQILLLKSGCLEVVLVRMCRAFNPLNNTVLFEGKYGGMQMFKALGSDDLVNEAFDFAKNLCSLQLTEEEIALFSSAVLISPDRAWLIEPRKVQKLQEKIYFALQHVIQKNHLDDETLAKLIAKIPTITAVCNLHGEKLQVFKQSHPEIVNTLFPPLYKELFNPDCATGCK
Sequence of Cellular tumor antigen p53 (Homo sapiens) (P04637 whole entry, looked up): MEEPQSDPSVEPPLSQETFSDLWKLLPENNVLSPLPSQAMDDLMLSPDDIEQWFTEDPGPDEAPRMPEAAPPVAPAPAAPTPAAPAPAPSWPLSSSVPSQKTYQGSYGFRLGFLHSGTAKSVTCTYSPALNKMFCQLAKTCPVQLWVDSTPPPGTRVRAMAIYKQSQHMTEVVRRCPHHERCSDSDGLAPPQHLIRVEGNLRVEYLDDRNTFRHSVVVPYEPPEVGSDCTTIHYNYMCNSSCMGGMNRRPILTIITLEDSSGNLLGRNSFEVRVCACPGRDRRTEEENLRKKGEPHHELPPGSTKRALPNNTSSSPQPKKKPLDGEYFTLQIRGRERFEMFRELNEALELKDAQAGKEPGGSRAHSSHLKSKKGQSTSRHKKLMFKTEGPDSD
Sequence of human Peroxisome Proliferator-activated Receptor alpha (PPARa), PPARA (gene 5465) (Q07869 whole entry, looked up): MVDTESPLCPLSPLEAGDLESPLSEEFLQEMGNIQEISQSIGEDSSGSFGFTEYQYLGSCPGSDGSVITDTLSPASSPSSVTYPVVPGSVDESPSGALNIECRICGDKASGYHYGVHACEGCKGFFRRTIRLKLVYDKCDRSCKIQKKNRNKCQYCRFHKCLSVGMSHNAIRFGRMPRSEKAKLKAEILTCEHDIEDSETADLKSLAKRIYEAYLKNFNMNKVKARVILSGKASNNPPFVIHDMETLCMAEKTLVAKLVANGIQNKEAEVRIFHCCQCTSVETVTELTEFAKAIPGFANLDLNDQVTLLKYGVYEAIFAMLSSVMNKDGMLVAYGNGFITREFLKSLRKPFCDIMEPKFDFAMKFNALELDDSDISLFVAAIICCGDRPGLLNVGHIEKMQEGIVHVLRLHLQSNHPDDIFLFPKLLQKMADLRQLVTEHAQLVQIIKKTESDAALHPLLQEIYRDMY
Sequence of human Retinoic Acid Receptor gamma (RARg), RARG (gene 5916) (P13631 whole entry, looked up, the tested form may be a part): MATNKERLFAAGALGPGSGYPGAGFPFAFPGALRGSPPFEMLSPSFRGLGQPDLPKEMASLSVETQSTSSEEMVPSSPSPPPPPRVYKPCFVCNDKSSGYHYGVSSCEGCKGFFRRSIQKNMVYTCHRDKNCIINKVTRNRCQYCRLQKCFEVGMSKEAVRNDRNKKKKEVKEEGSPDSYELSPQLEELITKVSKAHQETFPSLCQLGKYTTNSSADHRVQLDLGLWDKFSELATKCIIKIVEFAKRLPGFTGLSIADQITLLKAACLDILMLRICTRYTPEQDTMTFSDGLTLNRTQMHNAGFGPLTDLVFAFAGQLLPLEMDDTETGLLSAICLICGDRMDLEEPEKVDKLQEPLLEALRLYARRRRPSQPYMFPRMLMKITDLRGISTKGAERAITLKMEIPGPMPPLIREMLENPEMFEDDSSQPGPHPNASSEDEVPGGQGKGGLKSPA
Sequence of Retinoic acid receptor alpha (Homo sapiens) (P10276 whole entry, looked up, the tested form may be a part): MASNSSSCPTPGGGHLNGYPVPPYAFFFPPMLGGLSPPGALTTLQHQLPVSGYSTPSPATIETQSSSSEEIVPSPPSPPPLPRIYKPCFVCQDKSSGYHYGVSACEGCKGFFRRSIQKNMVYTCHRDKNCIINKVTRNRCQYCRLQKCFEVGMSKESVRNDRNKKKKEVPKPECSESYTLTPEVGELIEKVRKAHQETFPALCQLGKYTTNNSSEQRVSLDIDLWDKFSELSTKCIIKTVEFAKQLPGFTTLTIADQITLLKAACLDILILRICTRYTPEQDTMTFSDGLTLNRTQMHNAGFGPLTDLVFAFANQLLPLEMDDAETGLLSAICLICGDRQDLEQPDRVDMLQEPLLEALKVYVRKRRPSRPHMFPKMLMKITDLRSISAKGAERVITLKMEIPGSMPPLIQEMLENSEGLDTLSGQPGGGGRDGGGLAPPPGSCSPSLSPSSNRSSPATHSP

Consider `OC[C@H]1O[C@@H](Oc2ccc(O)cc2)[C@H](O)[C@@H](O)[C@@H]1O`, for which the molecule was called inactive in [1], in [2], in [3], in assay [4], in assay [5] and in assay [6].

Take `Cc1ccc2c(c1)C(=O)OC2=O`: the call in assay [1], in [2], in [3], in assay [4], in [5] and in [6] was inactive. Further, the outcome in assay [7], in assay [8] and in assay [9] was inactive.

As to `O=C(CC(=O)c1ccccc1)c1ccccc1`, the half-maximal activity concentration (AC50) (in general, the concentration giving half of the maximal activity seen) in assay [1] is 100 µM (active); in assay [2] it was 100 µM (active); in assay [3], 3.43 µM (active); in assay [4], 59 µM (active); in [7], 3.74 µM (active); in assay [8], 28.2 µM (active). The molecule was called inactive in assay [5] and in [6].

`CCCCCCCCN1CCCC1=O`: the molecule was classed as inactive in [1], in assay [2], in assay [4], in assay [7] and in assay [10]. Further, the values for the AC50 in assay [3], in assay [5] and in assay [8] were 66.8 µM (active), 72.6 µM (active) and 7.53 µM (active), respectively.

Take `COc1cc(Cl)c(OC)cc1N`: the result in [1], in assay [2], in assay [3], in assay [4], in [11] and in assay [12] was inactive. For the same molecule, the result in assay [13], in assay [14], in [15], in assay [6], in assay [16] and in [17] was inactive. For the same molecule, the result in [18], in assay [19], in assay [7], in [8] and in [10] was inactive.

As to `CCCC(=O)OCCc1ccccc1`, the molecule was called inactive in assay [1], in assay [2], in assay [3], in [5], in [8] and in assay [9].

Consider `CCCCCCCC/C=C\CCCCCCCC(=O)OCC`, for which the outcome in [1], in [2], in [3], in assay [4], in assay [6] and in assay [17] was inactive. Besides, the call in assay [8] and in assay [9] was inactive. The values for the concentration at half-maximal activity (AC50) in assay [15] and in [7] were 45.1 µM (active) and 50.5 µM (active), respectively.

`CC1(C)O[C@@H]2C[C@H]3[C@@H]4CCC5=CC(=O)C=C[C@]5(C)[C@@]4(F)[C@@H](O)C[C@]3(C)[C@]2(C(=O)CO)O1`: the call in assay [1], in assay [2], in assay [3], in assay [4], in assay [5] and in [6] was inactive. Further, the molecule was called inactive in assay [9]. Moreover, the half-maximal activity concentration (AC50) in assay [8] is 4.98 µM (active).

Turning to `CCCC(=O)C(CC)Sc1ccoc1C` (stereo not given), the call in [1], in [2], in [4] and in assay [5] was inactive. The concentration at half-maximal activity (AC50) was 27.7 µM (active) in [3], 33.6 µM (active) in assay [7] and 9.72 µM (active) in assay [8].

Turning to `CC/C=C\CC/C=C/CO`, the outcome in [1], in assay [2], in [4], in assay [15], in [6] and in [8] was inactive. Also, the AC50 in assay [3] was 48.2 µM (active); in assay [7], 52.9 µM (active).

For `CCCCCCC(=O)c1ccccc1`, the molecule was classed as inactive in [1], in [2], in assay [4], in assay [15] and in [6]. Also, the AC50 in [3] is 121 µM (active); in assay [7], 42.8 µM (active); in assay [8], 59.2 µM (active).

Regarding `CCCCCCC(O)CCCCCCCCCCC(=O)O` (stereo not given), the outcome in assay [1], in assay [2], in assay [4], in [17], in assay [8] and in assay [10] was inactive. Further, the AC50 in [3] is 27.3 µM (active); in assay [15] it was 5.01 µM (active); in assay [6], 12.1 µM (active); in assay [7], 14.2 µM (active).
